Experimental data reported in article PMC6212790, “How bacterial xenogeneic silencer rok distinguishes foreign from self DNA in its resident genome”.
In all, about 33,000 sequences were measured (“e-score”: median about -0.037, highest 2% from about 0.34 on). The sample holds the highest values, similar sequences and a random draw of the others, so the mix is not that of the screen.

What follows are sequences tested against T1, GST-Rok (full length) (Bacillus subtilis subsp. subtilis str. …, UniProt O34857 1-191) (assay: protein binding microarray; Rok is a gene silencer of Bacillus subtilis; high values mean tight binding). Conditions: protein: recombinant; tags: GST (pTH5325, pDEST15-Magic modified); dsDNA, one strand shown.
T1 sequence: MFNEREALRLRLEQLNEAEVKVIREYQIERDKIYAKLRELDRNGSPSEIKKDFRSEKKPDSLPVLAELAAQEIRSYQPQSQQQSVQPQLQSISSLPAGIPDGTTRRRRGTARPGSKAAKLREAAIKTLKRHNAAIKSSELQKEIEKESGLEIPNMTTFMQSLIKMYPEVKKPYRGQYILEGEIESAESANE
Outline: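 Every oligonucleotide joins a 25-mer constant primer to a 35-mer variable part drawn from a de Bruijn sequence of order 10, so each non-palindromic 8-mer appears at least 32 times and each palindromic 8-mer 16 times. The preference for every 8-mer is reported as a unitless, rank-based enrichment score (E-score). This score spans 0.5 for the most favored 8-mer to −0.5 for the most disfavored.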
In the case of AGATAGTG, the binding signal is reported as 0.199 E-score. AGTACTAG showed a binding signal of 0.385 E-score. For AGAACATG, the binding signal was 0.223 E-score. CAAGTAGA gave a binding signal of 0.286 E-score. With GTCATCTA the binding signal was 0.113 E-score. For GTATTTAA, the binding signal was 0.285 E-score. Work on ATATACGA yielded a binding signal of 0.23 E-score. With ACCGATAT the binding signal was 0.338 E-score. CTATGTAA showed a binding signal of 0.185 E-score. CAATTACC showed a binding signal of 0.133 E-score. In the case of CGATATAA, the binding signal is reported as 0.357 E-score. TATAATAA showed a binding signal of 0.33 E-score. For ACTTATAA, the binding signal was 0.28 E-score. In the case of GGGTAGAA, the binding signal is reported as 0.359 E-score. AATATACA showed a binding signal of 0.388 E-score. With ATGGTATG the binding signal was 0.0823 E-score. CTATTGTC showed a binding signal of -0.0651 E-score. AGTAATTC showed a binding signal of 0.29 E-score. For ATTTTACA, the binding signal was 0.311 E-score. Sequence CCGCGTCG has a binding signal of 0.0351 E-score. GACAACTA was tested, and the binding signal was 0.333 E-score. For ATACATAC, the binding signal was 0.372 E-score. CCTCTTAC was tested, and the binding signal was -0.169 E-score. AACTAATC was tested, and the binding signal was 0.158 E-score. Sequence ATGTACCA has a binding signal of 0.342 E-score. For ATGTACCC, the binding signal was 0.0665 E-score. ATAATTAC was tested, and the binding signal was 0.385 E-score. CCAAGTGG was tested, and the binding signal was -0.0692 E-score. Work on ACCTCCAA yielded a binding signal of -0.0283 E-score. AGAGGACT was tested, and the binding signal was -0.176 E-score. With AGGTTCAT the binding signal was -0.0409 E-score. GCAGCTTA showed a binding signal of -0.093 E-score. With CTTTAAAG the binding signal was 0.0411 E-score. In the case of ATTTTATA, the binding signal is reported as 0.41 E-score. CACGTCAA was tested, and the binding signal was 0.00857 E-score. In the case of AGTATTTA, the binding signal is reported as 0.344 E-score. For GCTTAGAA, the binding signal was -0.0146 E-score. CTCACAGA was tested, and the binding signal was -0.131 E-score. Sequence GATTCTAA has a binding signal of 0.134 E-score. AAATTCTA showed a binding signal of 0.402 E-score. Work on TGGCGCAA yielded a binding signal of -0.0245 E-score. For CTATTTTC, the binding signal was 0.344 E-score. GTACCTAC was tested, and the binding signal was 0.353 E-score. For ACCTACAG, the binding signal was 0.0467 E-score. ATGTCCGG showed a binding signal of -0.00967 E-score. AGAAGTAT was tested, and the binding signal was 0.334 E-score. AGTACGCA showed a binding signal of 0.194 E-score. AGATTTCA gave a binding signal of 0.0391 E-score. For GTATATCA, the binding signal was 0.208 E-score. ATAAGTGA showed a binding signal of 0.123 E-score. GAGAGAGA showed a binding signal of -0.124 E-score. ACTACAAC was tested, and the binding signal was 0.293 E-score. Sequence AACTTCTT has a binding signal of -0.00379 E-score. In the case of AAGCTTCC, the binding signal is reported as -0.103 E-score. With ATATGTAA the binding signal was 0.286 E-score. ATTCTACG was tested, and the binding signal was 0.18 E-score. CTTAATAC showed a binding signal of 0.18 E-score. Work on CTAAACTA yielded a binding signal of 0.336 E-score. GCTAACGA was tested, and the binding signal was 0.123 E-score. For CCACTGAA, the binding signal was -0.106 E-score. With AGGTTGAC the binding signal was -0.156 E-score. AGGCAAGC gave a binding signal of -0.186 E-score. CCCAGGCA showed a binding signal of -0.18 E-score. For CGCTACTA, the binding signal was 0.28 E-score. CATATCTA gave a binding signal of 0.293 E-score. Work on GGTATTCA yielded a binding signal of -0.0162 E-score. For CTTACCTC, the binding signal was 0.143 E-score. Sequence CCTATCAC has a binding signal of 0.0828 E-score. In the case of CTATAAGC, the binding signal is reported as 0.113 E-score. In the case of ACAAATTC, the binding signal is reported as 0.238 E-score. AGTATCTC gave a binding signal of 0.238 E-score. With CAGTAGAG the binding signal was 0.142 E-score. In the case of ACGGTTGC, the binding signal is reported as -0.00987 E-score. Sequence AGCAGCAG has a binding signal of -0.124 E-score. Sequence CTAGGAAG has a binding signal of -0.0907 E-score. With CTAATTAG the binding signal was 0.375 E-score. With GAGAACTA the binding signal was 0.326 E-score. GTAGAAAA showed a binding signal of 0.387 E-score. Sequence ACTATTGC has a binding signal of 0.401 E-score. AATAACTG was tested, and the binding signal was 0.195 E-score. In the case of ATCTAGCC, the binding signal is reported as 0.178 E-score. Work on CGTAAGGC yielded a binding signal of -0.174 E-score. With CTTCTACC the binding signal was 0.327 E-score. Work on ATTGTTAC yielded a binding signal of 0.15 E-score. For CTGATAAG, the binding signal was 0.0753 E-score. AGCATGTC was tested, and the binding signal was 0.0983 E-score. Sequence CATTAGTA has a binding signal of 0.227 E-score. TAGCCCAA was tested, and the binding signal was -0.0264 E-score. With CGGACTCA the binding signal was -0.0715 E-score. For ATATAGTC, the binding signal was 0.25 E-score. Work on GTAAATTA yielded a binding signal of 0.383 E-score. AAATACGA showed a binding signal of 0.118 E-score. With ACTAGATC the binding signal was 0.327 E-score. CTCATAAG gave a binding signal of -0.129 E-score. AGCCCGTG was tested, and the binding signal was -0.00226 E-score. With GTGGGTAA the binding signal was 0.142 E-score. In the case of AAATCTCG, the binding signal is reported as 0.144 E-score. AACTAGTA gave a binding signal of 0.471 E-score. With CAATTGTA the binding signal was 0.339 E-score. AGCCGTGC gave a binding signal of -0.157 E-score. In the case of CCATGTAG, the binding signal is reported as 0.271 E-score. CATTCTAA showed a binding signal of 0.0993 E-score. In the case of CGCGGCAA, the binding signal is reported as 0.00655 E-score. CGTATTTA gave a binding signal of 0.261 E-score. In the case of AAGTCCGC, the binding signal is reported as -0.0838 E-score. ATAGCGAG gave a binding signal of -0.0541 E-score. In the case of TTCCCCAA, the binding signal is reported as -0.0604 E-score. With ACATGTTG the binding signal was -0.0393 E-score. With ATATGTAG the binding signal was 0.391 E-score. With ATAGTAGC the binding signal was 0.315 E-score. Sequence CTTCGAAA has a binding signal of -0.139 E-score. For CGGAGCCG, the binding signal was -0.191 E-score. ACAATATA was tested, and the binding signal was 0.298 E-score. AGCTAGAT showed a binding signal of 0.215 E-score. With GGAATGTA the binding signal was 0.103 E-score. ATTAACTC gave a binding signal of 0.092 E-score. CGACGTAC was tested, and the binding signal was -0.0209 E-score. With AGGAAGTA the binding signal was 0.0966 E-score. AAAACTCC showed a binding signal of 0.0005 E-score. ATAGAAAA showed a binding signal of 0.324 E-score. Sequence CCGGCTGA has a binding signal of -0.0957 E-score. ATATGTTA gave a binding signal of 0.395 E-score. ACGGTAGA gave a binding signal of 0.365 E-score. With GCATGTTA the binding signal was 0.0472 E-score. GAGGCATC gave a binding signal of -0.172 E-score. Work on CAAACTCC yielded a binding signal of -0.0836 E-score. In the case of GCTATCTA, the binding signal is reported as 0.33 E-score. Work on AAGTATAA yielded a binding signal of 0.142 E-score. GGTAGATA gave a binding signal of 0.451 E-score. For ATATAATC, the binding signal was 0.152 E-score. Work on GAAATGCA yielded a binding signal of -0.095 E-score. For ATCGAAAT, the binding signal was 0.357 E-score. With CTATACTC the binding signal was 0.137 E-score. TAGATATA gave a binding signal of 0.339 E-score. TCATTCAA was tested, and the binding signal was -0.111 E-score. Sequence AGGCGCTA has a binding signal of -0.15 E-score. Work on ATTTTACC yielded a binding signal of 0.351 E-score. CTAGAAAA gave a binding signal of 0.291 E-score. Sequence ATTGTACG has a binding signal of 0.266 E-score. Sequence ATACTACA has a binding signal of 0.408 E-score. GCTAGAAA showed a binding signal of 0.37 E-score. GCCTGTAC showed a binding signal of -0.0711 E-score. Sequence ACATAGAT has a binding signal of 0.346 E-score. In the case of AGAGCTTA, the binding signal is reported as -0.044 E-score. AAAAGGAG gave a binding signal of -0.188 E-score. In the case of AGATACTA, the binding signal is reported as 0.348 E-score. Sequence AATTGTAG has a binding signal of 0.28 E-score. Sequence AACATTAC has a binding signal of 0.214 E-score. ATGCTTCG was tested, and the binding signal was -0.00471 E-score. With ACAGCGAT the binding signal was -0.0187 E-score. With GTTACTAA the binding signal was 0.283 E-score. GGATCTTA showed a binding signal of 0.0165 E-score. Work on ACTATACA yielded a binding signal of 0.322 E-score. CACTAGTA was tested, and the binding signal was 0.205 E-score. With CTTGTCTC the binding signal was 0.0221 E-score. In the case of AGTAGAGA, the binding signal is reported as 0.265 E-score. In the case of ACTATTGG, the binding signal is reported as 0.208 E-score. ATGAAATC showed a binding signal of 0.029 E-score. CTAGTAGC was tested, and the binding signal was 0.251 E-score. AGTAACTA was tested, and the binding signal was 0.421 E-score. ACCTAGAC was tested, and the binding signal was 0.0548 E-score. Sequence ACTTACCT has a binding signal of 0.0398 E-score. For CTTATTTA, the binding signal was 0.148 E-score. Sequence AGGTCACT has a binding signal of -0.137 E-score. Sequence CGTATACA has a binding signal of 0.227 E-score. AATGTACT was tested, and the binding signal was 0.303 E-score. Work on AGAGTAAT yielded a binding signal of 0.197 E-score. Work on AATACAGA yielded a binding signal of 0.0991 E-score. With GGGATATA the binding signal was 0.221 E-score. In the case of CTACATGC, the binding signal is reported as 0.308 E-score. ACCATGTA gave a binding signal of 0.385 E-score. GTAGACAA was tested, and the binding signal was -0.0127 E-score.
